The values below come from PubChem BioAssay.

Structures are written as SMILES. Unmarked numbers belong to inactive results. Active and inactive are the calls of the source.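 How the source made its calls: active means inhibition of the reporter signal at or above 50%; inactive means inhibition below 50%.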

What is called inhibition is the relative decrease from the control value, in per cent.

The nature of this assay: inhibitors of poly I:C-induced TLR3 signaling, primary screen, cell-based, poly I:C stimulus, luciferase, 10K MLSCN set (AID 602277). As to conditions: HEK293-TLR3 RL24 IRF3 luciferase reporter, at 10 µM, hits give high values. On the technique in general: In a reporter assay the amount or activity of a reporter protein is the signal.
On to `CC(C)(Oc1ccc(Cl)cc1)C(=O)NCc1ccncc1`, for which the inhibition is 12.2%.

On to `Cc1ccc(C)c(S(=O)(=O)NCc2cccnc2)c1`, for which the inhibition is 100% (active).

On to `Cc1cc(-c2ccccc2)c(C#N)c(N)n1`, for which the inhibition is 34.2%.

As for `CCCCCc1c(C)nc(SCC(=O)O)[nH]c1=O`, the inhibition is -1.36%.

As for `COC(=O)c1ccc(NC(=O)C(C)N2C(=O)c3ccccc3C2=O)cc1` (stereo not given), the inhibition was 3.26%.

For the compound `O=C(Nc1cccnc1)c1cccc(NC(=O)c2ccco2)c1`, the inhibition was 22.4%.

For `Cc1ccnc(NC(=O)CCC(=O)N(CC(=O)NC(C)(C)C)C2CCCC2)c1`, the inhibition was 9.79%.

With `COCCNC(=O)CN(C)S(=O)(=O)c1ccc(Br)cc1`, the inhibition was 12.3%.

`CC(=O)NC(C)c1nc2ccccc2n1C(C)C` (stereo not given): the inhibition was 42.2%.

With `COC(=O)C1CCN(C(=O)c2sc3nc(-c4ccc(F)cc4)cn3c2C)CC1`, the inhibition is 3.27%.

For `CC(Sc1nnnn1C)C(=O)Nc1ccc(Oc2ccccc2)cc1` (stereo not given), the inhibition was -9.23%.

As for `c1ccc(Cn2nnnc2C(c2cccs2)N2CCSCC2)cc1` (stereo not given), the inhibition is 14.3%.

With `Cn1c(=O)[nH]c(=O)c2c1nc(NCCCn1ccnc1)n2Cc1cccc(Br)c1`, the inhibition is 26.1%.

Turning to `CCOC(=O)N1CCN(C(=O)c2c(-c3ccccc3)noc2C)CC1`, the inhibition is 31.9%.

With `COc1ccc2c(c1OC)C(=O)N(c1ccc3c(c1)CCC3)C2=O`, the inhibition was -9.24%.

As to `Cc1ccc(NC(=O)C2CCCN(S(=O)(=O)c3cnc[nH]3)C2)cc1C` (stereo not given), the inhibition was 6.37%.

On to `O=C(Cn1ncc2c1-c1ccccc1OC2)N1CCN(c2ccccn2)CC1`, for which the inhibition was 26.9%.

As to `C/C=C/c1ccc(OCCn2cncn2)c(OC)c1`, the inhibition was 2%.

For the compound `Cc1c(C(=O)OC2CCCCC2)[nH]c2c1C(=O)CC(C)(C)C2`, the inhibition was -13.3%.

Consider `COc1ccccc1N1C(=O)CC(Sc2nc(C)cc(C)n2)C1=O` (stereo not given), for which the inhibition is 19.3%.

In the case of `Cc1nc(SCCC(=O)O)c2ccccc2n1`, the inhibition is 18.5%.

As for `Nc1sccc1C(=O)c1ccc(Cl)cc1`, the inhibition is 0.658%.

Regarding `Cc1ccccc1Cn1ccc(NC(=O)c2onc(C)c2Cl)n1`, the inhibition is -37%.

Consider `Nc1c(C(=O)NCCN2CCOCC2)c2nc3ccccc3nc2n1-c1ccc2c(c1)OCO2`, for which the inhibition is 16.5%.

`Cc1cc(C(=O)Nc2nc3c(s2)CCCC3)cs1`: the inhibition is -131%.

As to `COC(=O)CNc1nc(C2CC2)nc2c1nnn2Cc1ccccc1Cl`, the inhibition was 17.8%.

As for `CCN1CCN(C(c2ccc(F)cc2)c2nnnn2Cc2cccs2)CC1` (stereo not given), the inhibition was 21.4%.

For the compound `O=C1CN(c2nc3ccccc3n3cnnc23)CC(=O)N1CCc1ccccc1`, the inhibition was 9.78%.

Regarding `O=S(=O)(c1ccc(S(=O)(=O)N2CCN3CCCC3C2)cc1)N1CCCC1` (stereo not given), the inhibition was 28.2%.

In the case of `O=C1CC(c2cccc(Cl)c2)Cc2nc(N3CCN(c4ccccc4)CC3)ncc21` (stereo not given), the inhibition is -2.99%.

As to `CCC1SC2=NC(C)=C(C(=O)OC)C(c3ccc(C)cc3)N2C1=O` (stereo not given), the inhibition is -17.2%.

Regarding `O=C(CN1CCC(NC(=O)c2ccc(F)cc2)CC1)NCc1ccccc1F`, the inhibition was 23.8%.

With `COC(=O)C(C)NC(=O)C12CC3CC(CC(C3)C1)C2` (stereo not given), the inhibition is 23%.

Take `Cc1ccc(S(=O)(=O)NC(=O)c2cc(C)n(CCCn3ccnc3)c2C)cc1`: the inhibition is 13.5%.

As for `O=S(=O)(NCC(c1cccnc1)N1CCN(c2ccccc2)CC1)c1cc(F)ccc1F` (stereo not given), the inhibition is 20.8%.

In the case of `COc1ccc2ccccc2c1CN1CCN(C)CC1`, the inhibition is 27.9%.

Consider `CCOC(=O)/C=C1\CC(=O)Nc2nonc2N1`, for which the inhibition was 21.4%.

`CCn1ncc(Cl)c1C(=O)Nc1ccncc1`: the inhibition is -1.03%.

Turning to `Cn1c(=O)cc(OCC(=O)NCCCN2CCN(c3cccc(Cl)c3)CC2)c2ccccc21`, the inhibition was 31.3%.

For the compound `CCOc1cc(C(=O)N(C)Cc2cc3cc(OC)ccc3[nH]c2=O)cc(OCC)c1OCC`, the inhibition is 18.6%.
